Chronic BCR inh: inhibitors of chronic active B-cell receptor signaling | ABC-DLBCL IkBa-CBG/CBR reporter, luminescence ratio, 4 h | Potency, µM (highest dose often 46.1 µM), for the others: top-dose activity change, negative = inhibition, usual class: inhibitors | hit rate 0.05% among 340,000; active = well fitted inhibition curve with a large enough effect in the signal ratio, with a control signal flat, not every such curve was filed as active; inconclusive = small, poorly fitted or top-dose-only effect, or effect the other way, or a change in a side signal; the % refers to the signal ratio;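 note: plate controls were basal doxycycline-induced cells for no effect and cells given 10 µM MG132 for full effect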
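TMD8 human ABC-DLBCL cells with doxycycline-inducible IκBα–green luciferase fusion and unfused red luciferase, in 0.5% FBS medium; compounds up to 46 uM, 4 h at 37C. Green/red luminescence ratio, filter-overlap corrected, fitted to concentration-response curves.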
Pin1 inhibitor: human Pin1 inhibition | Q13526 | hit rate 0.009% among 390,000 | Pin1 FP peptide displacement, HiFluor488, 10 min | AID 504891 | Potency, µM (doses to about 115 µM), without a hit: top-dose activity, negative = inhibition, hits mostly inhibitors; active = well fitted inhibition curve with a large enough effect in the polarisation, with a control signal flat, not every such curve was filed as active; inconclusive = small, poorly fitted or top-dose-only effect, or effect the other way, or a change in a side signal; inactive = no such curve, though single readings can be large or run the other way; the % refers to the polarisation; note: % is set by controls: 0 for no effect and ±100 for the full control effect
Target sequence (Q13526 whole entry, looked up): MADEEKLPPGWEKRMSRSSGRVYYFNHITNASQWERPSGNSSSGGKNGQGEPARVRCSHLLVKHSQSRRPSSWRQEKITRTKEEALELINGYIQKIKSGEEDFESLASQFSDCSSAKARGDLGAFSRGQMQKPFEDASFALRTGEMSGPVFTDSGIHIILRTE
Tb PGK inh: inhibitors of T. brucei phosphoglycerate kinase | P07378 | PGK/GAPDH coupled, Kinase-Glo luminescence, 60 min | Potency, µM (highest dose often 57.5 µM), inactives show at the top dose activity change, negative = inhibition, usual class: inhibitors | hit rate 0.043% among 380,000 | AID 602233; note: % is set by controls: 0 for no effect and ±100 for the full control effect; nearly all actives have a fitted effect of over 60% in size
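Luminescent ATP detection (Kinase-Glo Plus) follows a 60-minute room-temperature incubation, with wells lacking PGK as controls. Buffer: 100 mM TEA (pH 7.6), 5 mM MgCl2, 0.01% Tween-20. Coupling enzyme GAPDH (100 nM final) supplies unstable 1,3-BPG in-well.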
B2AR arrestin: beta2AR (human) beta-arrestin recruitment activity. Potency, µM (highest dose often 46.1 µM), without a hit: at the top dose activation, usual class: activators. P07550. beta-arrestin recruitment to beta2AR, cell-based reporter. hit rate 0.02% among 330,000;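 note: 0% = DMSO controls and full agonism = EC100 isoproterenol or metaproterenol; nearly all actives have a fitted effect of over 65% in size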
Tb PFK inh-1: T. brucei PFK enzyme inhibition; T. brucei PFK, ADP-Glo luminescence; hit rate 0.17% among 330,000; AID 485367; Potency, µM (top dose mostly 57.5 µM), inactives show at the top dose activity, negative = inhibition, hits mostly inhibitors;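 note: 0% = uninhibited 1x PFK enzyme wells and -100% = no-enzyme wells; nearly all actives have a fitted effect of over 60% in size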
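Compounds were pin-transferred as a titration series up to 57 uM into substrate buffer (0.5 mM F6P, 0.1 mM ATP, pH 8.0), then 1.25 nM PFK was added and reactions ran 45 min before ADP-Glo detection.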
GLS inhibitor: glutaminase GLS (human) inhibition; Potency, µM (top dose mostly 45.5 µM), without a hit: top-dose activity change, negative = inhibition, actives largely listed as inhibitors; O94925; hit rate 0.21% among 410,000; GLS enzymatic activity, qHTS titration; AID 624170; note: % is set by controls: 0 for no effect and ±100 for the full control effect
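Coupled fluorescence readout: glutamate oxidase/HRP/Amplex Red detect glutamate formed by hKGA from L-glutamine (1 mM solution added). Buffer 45 mM KH2PO4 pH 8.2, 0.02% Tween-20; reads at t0 and 30 min RT.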
TbPFK ATP: Tb phosphofructokinase inhibition, orthogonal luminescence; shares compounds with Tb PFK inh-1; Tb PFK enzyme, ATP depletion, Kinase-Glo Plus luminescence; Potency, µM (doses to about 57.5 µM), for the others: top-dose inhibition; hit rate 47% among 1,100; AID 504636; calls by dose curve; note: nearly all actives have a fitted effect of over 60% in size
Tb PFK inh-2: T. brucei PFK enzyme inhibition, hit validation | Potency, µM (titrated, usually from 57.5 µM), inactives show at the highest dose activity change, negative = inhibition, hits mostly inhibitors | purified T. brucei PFK, ADP-Glo luminescence, 45 min | hit rate 41% among 1,100 | AID 504637 | shares compounds with Tb PFK inh-1;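 note: plate controls were full PFK enzyme control for no effect and no enzyme control for full effect; nearly all actives have a fitted effect of over 60% in size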
Starred values were filed as active, the others as inactive; i = inactive; ? = inconclusive; nt = not tested or not shown; [ ] = remark or other dose. A selection: hits, their analogues and other compounds. The true share with any hit is near 0.42%. Unless noted, calls come from the whole dose curve; as a rule, active = well fitted curve in the direction sought with a large enough effect; inconclusive = small, poorly fitted or top-dose-only effect, or another doubt; inactive = no such curve, though single readings can be large; an effect the other way counts as inactive or inconclusive. Potency is the fitted concentration of half-maximal effect.

SMILES	Chronic BCR inh	Pin1 inhibitor	Tb PGK inh	B2AR arrestin	Tb PFK inh-1	GLS inhibitor	TbPFK ATP	Tb PFK inh-2
OCCOc1ccccc1	1%	-5%	2%	-2%	-1%	0%	nt	nt
Cc1c(N=Cc2ccc(O)c(Br)c2)cccc1[N+](=O)[O-]	1%	0%	-9%	0%	27µM*	1%	?	?
CCOP(=O)(Nc1ccc2oc(=O)c3ccccc3c2c1)OCC	-12%	-3%	-2%	0%	?	0%	8%	21%
O=C(O)c1ccccc1C(=O)Nc1ccc(Br)c(C(F)(F)F)c1	-16%	0%	-4%	0%	?	3%	2%	0%
O=C(NNc1ccccn1)c1ccccc1CC[N+](=O)[O-]	?	1%	-1%	-1%	-1%	?	nt	nt
O=C(O)C(Cc1ccccc1)N1C(=O)/C(=C/C=C/c2ccco2)SC1=S (configuration not stated)	13%	?	13µM*	0%	?	-27%	21µM*	?
Cc1cc(Nc2ccccc2N2CCOCC2)n2ncnc2n1	?	-8%	-7%	5%	3%	21%	nt	nt
O=c1c2ccccc2sn1-c1ccc(Cl)cc1	nt	nt	-16%	nt	nt	?	nt	nt
Cc1cc(C)cc(NC(=S)Nc2ccc(Cl)c(Cl)c2)c1	-2%	-2%	-10%	0%	9.5µM*	-4%	24µM*	?
O=c1c2ccccc2sn1-c1ccc(F)cc1	?	5%	-3%	0%	3.4µM*	10µM*	16%	?
CN1CCc2ccccc2Cc2[nH]c3ccccc3c2CC1	-1%	-2%	-2%	0%	12µM*	23%	15µM*	13µM*
CCn1cc2nc(SCc3cccc(C(F)(F)F)c3)n(Cc3ccc(OC)cc3)c(=O)c2n1	nt	?	-6%	nt	nt	-12%	nt	nt
O=C(Cn1cc(C(=O)c2ccccc2)c2ccccc21)NCc1ccco1	?	0%	-1%	0%	-17%	-6%	nt	nt
CN(C)c1cc(Cl)c2nonc2c1N	11%	-12%	-5%	1%	?	0%	21µM*	?
COC(=O)c1cccc(-n2sc3ccccc3c2=O)c1	?	5%	i	-1%	6.7µM*	11µM*	?	?
O=c1c(O)c(-c2cc(O)c(O)c(O)c2)oc2cc(O)cc(O)c12	1%	?	?	0%	8.5µM*	4µM*	1.9µM*	3.8µM*
O=[N+]([O-])c1ccc(N2CCN(c3cccc(Cl)c3)CC2)cn1	?	-12%	-1%	0%	12µM*	0%	?	5.4µM*
NC(=S)NNc1ccc(Cl)c(Cl)c1	-3%	1%	i	-1%	19µM*	27%	4.8µM*	12µM*
O=C(/C=C/c1ccc(S(=O)(=O)NCc2ccco2)cc1)NCc1cccc(Cl)c1	-4%	13%	i	0%	27µM*	5%	21µM*	27µM*
Cc1cc(C)c2oc(C(=O)Nc3ccc(S(=O)(=O)Nc4nccs4)cc3)cc(=O)c2c1	1%	157%	3%	1%	?	20%	-29%	?
Oc1ccc(C2=Nn3c(nnc3-c3ccco3)SC2)cc1O	?	?	?	1%	7.6µM*	?	?	?
N#Cc1nc(-c2cccc3ccccc23)oc1NCC#CCOC(=O)c1cccs1	-27%	nt	nt	0%	21µM*	nt	8.5µM*	27µM*
